High-throughput results from PubChem BioAssay.
NS1 function inh: blocks influenza NS1 protein function; Potency, µM (series often up to 46.1 µM); 0.4% of 270,000 active; calls by dose curve; also: actives are rising curves; nearly all actives have a fitted effect of over 50% in size
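OD600 was taken as the measure of yeast growth restored by compound in an NS1-expressing S. cerevisiae strain. Cells had been washed out of glucose medium and diluted 1:100 into galactose -URA medium, pH 6.0.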
Pf growth 48h: inhibits P. falciparum growth in the first generation, 48 h. P. falciparum luciferase growth in erythrocytes, 48 h. 5.9% of 310,000 active. Potency, µM (top dose mostly 28.7 µM), most hits filed as inhibitors
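Read-out is firefly luciferase luminescence from an integrated reporter in P. falciparum, so falling signal marks reduced parasite growth. Infected erythrocytes were at 2% hematocrit and 0.1% parasitemia (final) in Albumax-supplemented RPMI 1640.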
Sm TGR inh: blocks Schistosoma mansoni thioredoxin glutathione reductase. Q962Y6. Potency, µM (top dose mostly 114 µM), usual class: inhibitors. purified TGR, DTNB reduction, TNB absorbance 405 nm. AID 485364. 3% of 360,000 active; also: nearly all actives have a fitted effect of over 60% in size
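Kinetic colorimetric format: TGR-catalysed, NADPH-driven DTNB reduction monitored via TNB absorbance. Enzyme dispensed at 20 nM; compound exposure 15 min at room temperature before reaction start.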
Cycloheximide cs: affects cycloheximide protein synthesis inhibition readout, counter-screen; cell reporter, cycloheximide protein synthesis inhibition counterscreen; max response, %; 12% of 300,000 active; AID 2314; in the data active = max response mostly above about 13%, no sharp cut-off; inactive = mostly below about 14%; also: read at 38.3 µM for the half of the compounds with a filed dose
Shiga inhibitor: blocks Shiga toxin action in Vero cells; inhibition, % at 38.7 µM; Vero cells, Shiga toxin protein synthesis inhibition reporter; AID 2315; 9.2% of 290,000 active; in the data active = inhibition mostly above about 28%, no sharp cut-off; inactive = mostly below about 43%
Pf growth 96h: P. falciparum growth inhibition at 96 hours; P. falciparum luciferase reporter growth, 96 h; 6.9% of 320,000 active; Potency, µM (series often up to 28.7 µM), hits mostly inhibitors
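Two-generation exposure (96 h) targets delayed-death phenotype. Reporter parasites carrying integrated firefly luciferase, in red cells at 2% hematocrit and 0.05% parasitemia final, kept at 37 C, 5% CO2; luminescence loss indicates inhibition.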
A number is an active result; . = inactive; ? = inconclusive; / = not tested or not shown; + = active, no number; [ ] = dose if it differs, or a comment. Most compounds without a hit are left out; they make up all but 21% or so of the library. Unless noted, calls follow the shape of the dose curve; as a rule, active = well fitted curve in the direction sought with a large enough effect; inconclusive = small, poorly fitted or top-dose-only effect, or another doubt; inactive = no such curve, though single readings can be large; an effect the other way counts as inactive or inconclusive.

SMILES | NS1 function inh | Pf growth 48h | Sm TGR inh | Cycloheximide cs | Shiga inhibitor | Pf growth 96h
COCCc1nn2c(=O)cc(COC(=O)COc3ccc(F)cc3)nc2s1 | / | / | . | / | / | /
O=C(Nc1ccccc1)OC[C@H](CN1CCCCC1)OC(=O)Nc1ccccc1 | / | . | / | / | / | .
CCOC(=O)c1ccc(NC(=O)COc2ccccc2OC)cc1 | . | ? | . | . | . | .
CCOCc1cnc(C)nc1NCC(=O)c1c(C)[nH]c2ccccc12 | . | 2.1µM | . | . | . | 1.7µM
O=C(c1ccco1)N(c1ccccn1)c1ccccn1 | . | . | . | . | . | /
CCCC(=O)Nc1nnc(S(=O)(=O)N(CC(C)C)c2ccccc2)s1 | . | . | . | . | . | .
CCCNC(=O)CN1C(=O)NC(Cc2c[nH]c3ccccc23)C1=O (centres undefined) | / | . | . | . | . | .
COc1ccc(C/C(C)=N/NC(=O)c2ccc(Cl)cc2)cc1 | / | . | . | 14 | 37 | .
OC(COc1ccc(CN2CCCCO2)cc1)CN1CCCCC1 (centres undefined) | . | ? | . | . | . | 11.7µM
COc1ccc(-c2nnc(SCC(=O)Nc3c(C)cccc3C)nc2-c2ccc(OC)cc2)cc1 | / | / | . | / | / | /
CCOc1ccc(CN2CCCC(CNC(=O)c3ccc(F)cc3)C2)cc1CO (centres undefined) | . | . | . | . | . | .
O=C(c1ccco1)N1N=C(c2ccncc2)CC1(O)C(F)(F)F (centres undefined) | . | . | . | . | . | 5.2µM
COc1ccccc1CNC(=O)c1ccccc1OC | . | / | . | . | . | ?
Cc1ccnc(NC(c2cccnc2)c2ccc3cccnc3c2O)c1 (centres undefined) | . | ? | / | . | . | .
CCOc1ccccc1NC(=O)c1nn(-c2ccc(OC)cc2)c(=O)c2c1c1ccccc1n2C | / | / | . | / | / | /
CCC(C(=O)NC1CCCC1)N(C(=O)Cn1nnc(-c2ccc(C)o2)n1)c1cccc(OC)c1 (centres undefined) | . | ? | . | . | . | ?
CC(=O)c1ccccc1NC(=O)COC(=O)/C(=C/c1ccccc1)n1nnnc1C | . | 5.9µM | ? | . | . | 2.1µM
COc1cccc(C(=O)N2N=C(c3cccc(OC)c3)CC2(O)C(F)(F)F)c1 (centres undefined) | . | . | . | . | . | .
O=C(O)CCc1ccc(-c2ccccc2)n1CC(=O)O | . | . | 35.5µM | . | . | /
O=C1c2ccccc2-c2onc3ccc(N4CCCC4)c1c23 | / | 9.3µM | 18µM | . | . | .
O=C1CC(c2ccco2)CC2=C1C(c1ccccc1)n1nc(C(F)(F)F)nc1N2 (centres undefined) | . | 9.3µM | ? | . | . | /
O=C(CN1CCN(c2ccccc2O)CC1)Nc1ccc(S(=O)(=O)N2CCCCCC2)cc1 | / | ? | . | / | / | 10µM
Nc1ccc(-c2c3ccccc3nc3ccccc23)cc1 | . | . | . | . | . | .
O=C1c2ccccc2C(=O)N1CN(C(=O)c1ccccc1[N+](=O)[O-])c1ccc(F)cc1 | . | . | . | . | . | ?
COc1cc(S(=O)(=O)N2CCN(C(=O)c3ccccc3)CC2)c(OC)cc1Br | . | . | . | . | . | .
SMILES | NS1 function inh | Pf growth 48h | Sm TGR inh | Cycloheximide cs | Shiga inhibitor | Pf growth 96h
CCOc1ccccc1NC(=O)CN1C(=O)COc2ccc(S(=O)(=O)Nc3ccccc3)cc21 | / | / | . | / | / | /
CC1SC(C)C(=O)N(CC(=O)NCc2ccc(F)cc2)C1=O (centres undefined) | . | . | . | 12.8 | . | .
COc1ccc(-c2csc3c2[N+]2=CCC=C2C3=O)cc1 | . | / | / | / | / | /
CCN(CC)CCCNC(=O)c1sc2ncn(CC(=O)Nc3ccc(C)c(Cl)c3)c(=O)c2c1C | / | 13µM | . | . | . | .
CCOC(=O)c1sc(=NC(=O)c2ccc(F)cc2)n(C)c1C | . | . | . | 29 | 77 | .
NN1C(=O)/C(=C\c2ccco2)SC1=S | . | . | 11µM | . | . | .
COC(=O)c1cnn(-c2ccc(C(=O)Nc3ccc(C(C)=O)cc3)cc2)c1N | / | 5.2µM | . | / | / | ?
Cc1nc2ccc(-c3nc4cc(N)ccc4o3)cc2[nH]1 | . | ? | . | 21 | 27 | ?
COCCN1C(=O)/C(=C/c2ccc(OCc3ccc(C(=O)O)cc3)c(OC)c2)SC1=Nc1ccccc1 | . | 11.7µM | . | . | . | 8.28µM
CN(C)CCCNc1c2ccccc2nc2ccccc12 | . | 1µM | . | . | . | .
COc1ccc(-c2nc3ccccc3nc2-c2ccccc2)cc1 | . | ? | . | . | . | .
CCOC(=O)c1ccc(-n2ncc(C(=O)OCC)c2N)cc1 | ? | . | . | 21 | . | ?
CCOc1ccccc1NC(=O)COc1coc(CN2CCc3ccccc32)cc1=O | / | 11.7µM | . | / | / | ?
CCOc1ccccc1NC(=O)COc1ccc2c(c1)OCO2 | . | . | . | . | 59 | .
CCCC(=O)Nc1cccc(-c2cn3cccnc3n2)c1 | / | . | . | 22.9 | . | ?
O=c1cc(-c2ccccc2)n2c(SCc3ccc(Br)cc3)nnc2[nH]1 | / | / | . | / | / | /
CNC(=S)N(CCc1c(C)[nH]c2ccc(Cl)cc12)Cc1cccnc1 | . | ? | . | . | . | ?
Cc1cccn2c(=O)c(C(=O)NC3CCCCC3)c(O)nc12 | . | ? | . | . | . | ?
c1ccc2c3c([nH]c2c1)CCNC3 | . | ? | . | . | . | .
CCOC(=O)c1c(NC(=O)c2cc(-c3ccc(Br)cc3)on2)sc(C)c1C | / | / | . | / | / | /
CNC[C@H](NC[C@@H](NCCCc1ccccc1)c1ccccc1)[C@H](C)O | . | ? | . | . | . | ?
COC(C(=O)Nc1ccnn1C1CCN(C(=O)c2ccc(C=O)cc2)CC1)c1ccccc1 (centres undefined) | . | ? | . | . | . | .
N#Cc1ccc(NCCc2ccccn2)c([N+](=O)[O-])c1 | . | . | . | . | . | .
O=C(C1=NN[C@@H]2C(=O)N(c3cccc(F)c3)C(=O)[C@H]12)c1ccc2ccccc2n1 | . | . | ? | . | . | .
CC1CC(C)(C)NC(=S)N1CCCC(=O)Nc1ccc2c(c1)OCCO2 (centres undefined) | . | . | . | 42 | 116 | ?
O=C(Cn1cnc2c(cnn2-c2ccccc2)c1=O)OCc1ccccc1 | . | . | . | 30 | 76 | .
CC(=O)Oc1ccc(C(=O)Cc2ccc3ccccc3n2)c(O)c1C | . | . | . | 26 | + | .
O=C1Oc2ccccc2C(=O)/C1=C\N1CCN(c2ccccc2)CC1 | / | . | . | 26.4 | . | .
